How the values were obtained:
[1] = target: T1, TALER22 (synthetic, UniProt P14727 SEQ:1-806); assay: cell_activity; HEK293, two sites flanking CMVmini; conditions: tags: EYFP-2A upstream, SV40 NLS; dsDNA, one strand shown
T1 chain: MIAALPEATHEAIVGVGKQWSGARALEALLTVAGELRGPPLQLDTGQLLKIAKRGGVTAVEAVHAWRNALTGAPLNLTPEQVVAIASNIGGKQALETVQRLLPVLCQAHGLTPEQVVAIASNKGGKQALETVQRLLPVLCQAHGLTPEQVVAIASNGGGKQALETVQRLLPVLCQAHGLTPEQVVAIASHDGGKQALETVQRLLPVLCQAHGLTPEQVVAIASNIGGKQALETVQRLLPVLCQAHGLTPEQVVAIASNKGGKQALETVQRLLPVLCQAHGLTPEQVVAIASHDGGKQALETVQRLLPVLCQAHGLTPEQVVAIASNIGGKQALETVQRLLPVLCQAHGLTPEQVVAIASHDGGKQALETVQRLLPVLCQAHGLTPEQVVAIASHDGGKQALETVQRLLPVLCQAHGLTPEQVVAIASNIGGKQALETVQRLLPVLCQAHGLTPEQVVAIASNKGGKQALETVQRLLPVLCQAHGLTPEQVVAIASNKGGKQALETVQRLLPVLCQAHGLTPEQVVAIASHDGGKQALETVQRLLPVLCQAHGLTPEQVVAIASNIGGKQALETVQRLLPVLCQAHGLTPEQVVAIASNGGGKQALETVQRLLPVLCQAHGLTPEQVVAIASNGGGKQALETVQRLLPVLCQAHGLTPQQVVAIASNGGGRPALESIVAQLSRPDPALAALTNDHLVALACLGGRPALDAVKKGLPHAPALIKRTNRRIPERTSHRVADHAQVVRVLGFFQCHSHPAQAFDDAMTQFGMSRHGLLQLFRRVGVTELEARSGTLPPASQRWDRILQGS

[2] = target: T2, TALER23 (synthetic, UniProt P14727 SEQ:1-806); assay: cell_activity; HEK293, two sites flanking CMVmini; conditions: tags: EYFP-2A upstream, SV40 NLS; dsDNA, one strand shown
T2 chain: T1 chain

Sequence: TAGTCAGCACCAGGCATTT
- binding signal [1]: 4.66 fold repression

Sequence: TCCGGATGCTCCTCTTAAT
- binding signal [2]: 2.2 fold repression

From patent publication US20200071711, “MODULAR CONSTRUCTION OF SYNTHETIC GENE CIRCUITS IN MAMMALIAN CELLS USING MATHEMATICAL MODELING OF CLOSED LOOP TRANSCRIPTIONAL REPRESSORS” (Tsinghua University, published 2020)
